The values that follow come from PubChem BioAssay (NCI).

The panel holds about 83,000 compounds, 20% with a hit somewhere; the sample as a whole holds those more often.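 Testing used 96-well plates and a 48-hour single-concentration exposure. Example: -40 means 40% of the starting cells died.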 Unmarked numbers belong to inactive results. Active and inactive are the calls of the source. Rule for the calls: active = growth percent below 10; inactive = the rest.

In the first experiment the test system is A549/ATCC NSCLC. Briefly: NCI-60 one-dose screen, 48 h (100 = growth as untreated, 0 = no growth, -100 = all killed). The settings on record: 10 µM unless noted.
For `CC1=C(C(=O)c2ccccc2)C(c2ccc(-n3cncn3)cc2)n2c(nc3ccccc32)N1` (stereo not given), the growth is 77.1%.

For the compound `CN(C)CCCNC(=O)c1cc(NC(=O)c2cc(NC(=O)c3ccc(C#Cc4ccccc4)cc3)cn2C)cn1C`, the growth is -14.8% (active).

`COc1cccc(/C=C/c2nc3ccccc3c(=O)n2CC(=O)Nc2ccc(Cl)cc2)c1`: the growth was 28.5%.

In another experiment the test system is 786-0 renal. Described as above. The settings on record: 10 µM unless noted.
As for `COC(=O)C[C@](O)(CCCC(C)(C)O)C(=O)O[C@H]1C(OC)=C[C@@]23CCCN2CCc2cc4c(cc2[C@@H]13)OCO4`, the growth was -14.4% (active).

With `COc1cc(/C=C2\C(=N)N=C(SCc3nc4ccccc4[nH]3)NC2=O)ccc1O`, the growth was 109%.

As to `N/C(=N\N=C\c1ccc([N+](=O)[O-])cc1)c1c(N)nc(=S)[nH]c1-c1ccc(Cl)cc1Cl`, the growth is 54.1%.

Take `CC1(c2cc3cc(Cl)ccc3oc2=O)NC(=O)c2c(/C=C/C(=O)OC3CC4CCC3(C)C4(C)C)cccc2N1` (stereo not given): the growth is 69.9%.

For `O=C(N=Nc1c(O)[nH]c2ccc(Cl)cc12)c1ccc2nc(-c3ccccc3)[nH]c2c1`, the growth is 47.4%.

`O=C(O)c1cccc(-c2ccc(/C=N/NC(=O)c3[nH]c4ccc(Br)cc4c3-c3ccccc3)o2)c1`: the growth was 84.6%.

For the compound `CC1(C)CC[C@]2(C(=O)Nc3ccccc3)CC[C@]3(C)C(=CCC4[C@@]5(C)C[C@@H](O)[C@H](O)[C@@](C)(CO)C5CC[C@]43C)C2C1` (stereo not given in full), the growth is 71.1%.

With `O=c1[nH]c2ccccc2cc1CSc1cccc(Nc2nccc(-c3ccc4ccccc4c3)n2)c1`, the growth was 75.2%.

As for `Clc1cccc(N/N=C/c2c[nH]c3ccc(Br)cc23)n1`, the growth was 13%.

With `CSc1ccc(NC(=O)c2ccc3nnn(/C(C#N)=C/c4ccccn4)c3c2)cc1`, the growth is -98.1% (active).

With `Cc1c(C(=O)NNC(=O)c2ccc(Cl)cc2)nnn1-c1ccc(Cl)cc1`, the growth is 94.2%.

Consider `CN(C)c1nc(NCCNS(=O)(=O)c2ccc(C(=O)/C=C/c3ccc(F)cc3)cc2)nc(Nc2ccc(F)cc2)n1`, for which the growth was -85.6% (active).

Consider `CNC(=O)c1cc(Oc2ccc3nc(NC(=O)Nc4cccc(OC(F)(F)F)c4)sc3c2)ccn1`, for which the growth was -50.7% (active).

Take `CC(C)(C)OC(=O)/C=C/c1cccc2c1C(=O)NC(C)(c1cc3cc(Cl)ccc3oc1=O)N2` (stereo not given): the growth was 54.5%.

Consider `Cc1ccc(C2CC(c3ccc(S(=O)(=O)NCCNc4nc(Nc5ccc(F)cc5)nc(N(C)C)n4)cc3)=Nc3c(N)nc(N)nc3N2)cc1` (stereo not given), for which the growth is 42%.

As to `CC1=C(C(=O)OC(C)C)C(c2cccc(O)c2)NC(=S)N1` (stereo not given), the growth was 106%.

In the case of `C[C@H](Nc1nc(NCCc2ccccc2)nc2ccccc12)c1ccccc1`, the growth is -87.3% (active).

`COc1ccc(-c2c(Nn3cnnn3)no[n+]2[O-])cc1`: the growth was 53.6%.

With `Cn1cc(NC(=O)c2cc(NC(=O)c3ccc(C#Cc4ccccc4)cc3)cn2C)cc1C(=O)NCCCN1CCOCC1`, the growth is -4.75% (active).

Consider `COc1cc(NC(=O)c2cccc(C3CCc4c(cc(OC)c(OC)c4OC)O3)c2)cc(OC)c1OC` (stereo not given), for which the growth was 24.3%.

Regarding `COc1ccc(-c2nnc3ccc(N/N=C/c4ccc(C)cc4)nn23)cc1`, the growth was 56.9%.

On to `Cc1ccc(-n2c(-c3cc4ccccc4nc3Cl)noc2=O)cc1`, for which the growth is 91.3%.

Turning to `CC(=O)Oc1ccccc1C(=O)[Se]CC(=O)Nc1cccc(C(F)(F)F)c1`, the growth was -14.7% (active).

`N#Cc1c(-c2ccccc2Cl)cc(-c2ccc3ccccc3c2)[nH]c1=O`: the growth is -40.9% (active).

For the compound `CCCCNC(=S)Nc1ccc(OCc2nc3ccccc3[nH]2)cc1`, the growth was 62.3%.

For `COc1ccc(-c2nc3cc(C)ccc3n2CC(=O)N=Nc2c(O)[nH]c3ccccc23)cc1`, the growth was 60.8%.

Regarding `COc1ccc(-c2nc3ccc(C(=O)NN4C(=O)c5ccc([N+](=O)[O-])cc5C4=O)cc3[nH]2)cc1`, the growth is 87.7%.

With `O=c1oc2ccccc2cc1-c1csc(N=Nc2c(O)[nH]c3ccc(Cl)cc23)n1`, the growth is 86.3%.

In the case of `CN(C)c1ccnc(CNCCSC2(c3ccccc3)c3ccccc3C=Cc3ccccc32)c1`, the growth is -46.8% (active).

On to `COc1cc2c(c(OC)c1OC)C(=O)CC(c1cccc(NC(=O)c3cc(NC(=O)[C@@H](N)CO)ccc3C)c1)O2` (stereo not given in full), for which the growth was 107%.

In the case of `COc1ccc(C(=O)/C=C/c2c(F)cccc2Cl)cc1S(N)(=O)=O`, the growth was 0.405% (active).

Turning to `O=C(Nc1cccc(-n2cnc3cc(-c4ccc(O)cc4)ccc32)c1)C1CC1`, the growth was 25.8%.
